Holding throughout (assay): glycan array binding signal (z-score within array); higher = stronger binding
What all share (settings): glycan notation: IUPAC condensed, linker removed

Experiment [1] deals with Gal(b1-4)GlcNAc(b1-3)Gal(b1-4)GlcNAc(b1-3)Gal(b1-4)GlcNAc(b1-3)Gal(b1-4)GlcNAc(b1-3)Gal(b1-4)GlcNAc(b1-2)Man(a1-3)[Gal(b1-4)GlcNAc(b1-3)Gal(b1-4)GlcNAc(b1-3)Gal(b1-4)GlcNAc(b1-3)Gal(b1-4)GlcNAc(b1-3)Gal(b1-4)GlcNAc(b1-2)Man(a1-6)]Man(b1-4)GlcNAc(b1-4)[Fuc(a1-6)]GlcNAc. In short, it runs like this:
(§1)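 From the Consortium for Functional Glycomics database, 3228 arrays were curated, keeping only those whose protein sequence was available. Binding is given as a within-array Z-score averaged across arrays sharing a protein sequence and across linkers. Negative Z-scores can be read as non-binding.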

Experiment [2] has as its target Gal(b1-4)GlcNAc(b1-3)[GlcNAc(b1-6)]Gal(b1-4)GlcNAc. The essentials: as §1
The target in experiment [3] is Gal(b1-4)GlcNAc(b1-6)GalNAc. The essentials: as §1
A further experiment concerns the target GalNAc(b1-3)Gal. The essentials: as §1
The next experiment concerns the target GalNAc(b1-6)GalNAc. The essentials: as §1
The next experiment deals with Glc(a1-6)Glc(a1-6)Glc. The essentials:
as §1

The target of experiment [4] is GlcNAc(a1-4)Gal(b1-4)GalNAc. The essentials: as §1
The target of experiment [5] is GlcNAc(b1-3)Gal(b1-4)GlcNAc(b1-2)Man(a1-3)[GlcNAc(b1-3)Gal(b1-4)GlcNAc(b1-2)Man(a1-6)]Man(b1-4)GlcNAc(b1-4)GlcNAc. The essentials: as §1
The target in experiment [6] is GlcNAc(b1-4)Gal(b1-4)GlcNAc. The essentials:
as §1

In experiment [7] the target is GlcNAc(b1-4)GlcNAc(b1-4)GlcNAc. In short, it runs like this: as §1
Another experiment addresses Kdn(a2-3)Gal(b1-4)GlcNAc. The essentials:
as §1

Experiment [8] concerns the target Man(a1-3)[Man(a1-6)]Man(a1-6)[Man(a1-3)]Man. The essentials: as §1
For experiment [9], the target named is Neu5Ac(a2-3)Gal(b1-3)GalNAc(b1-3)Gal(a1-4)Gal(b1-4)Glc. The essentials:
as §1

Experiment [10] addresses Neu5Ac(a2-3)Gal(b1-3)GlcNAc6S. In short, it runs like this:
as §1

Experiment [11] addresses Neu5Ac(a2-3)Gal(b1-3)[Neu5Ac(a2-6)]GalNAc. The essentials:
as §1

Experiment [12] concerns the target Neu5Ac(a2-3)Gal(b1-4)GlcNAc(b1-2)Man(a1-3)[GlcNAc(b1-4)][Neu5Ac(a2-3)Gal(b1-4)GlcNAc(b1-2)Man(a1-6)]Man(b1-4)GlcNAc(b1-4)GlcNAc. The essentials:
as §1

The target in experiment [13] is Neu5Ac(a2-3)Gal(b1-4)GlcNAc(b1-3)Gal(b1-4)GlcNAc. The essentials:
as §1

Experiment [14] concerns the target Neu5Ac(a2-3)Gal(b1-4)GlcNAc(b1-6)[Gal(b1-3)]GalNAc. The essentials:
as §1

Experiment [15] addresses Neu5Ac(a2-3)Gal(b1-4)GlcNAc(b1-6)[Neu5Ac(a2-3)Gal(b1-3)]GalNAc. The essentials:
as §1

The target in experiment [16] is Neu5Ac(a2-3)[GalNAc(b1-4)]Gal(b1-4)Glc. In short, it runs like this:
as §1

Experiment [17] deals with Neu5Ac(a2-3)[Neu5Ac(a2-6)]GalNAc. In short, it runs like this:
as §1

For experiment [18], the target named is Neu5Ac(a2-6)Gal(b1-4)GlcNAc(b1-2)[Neu5Ac(a2-6)Gal(b1-4)GlcNAc(b1-4)]Man(a1-3)[GlcNAc(b1-4)][Neu5Ac(a2-6)Gal(b1-4)GlcNAc(b1-4)Man(a1-6)]Man(b1-4)GlcNAc(b1-4)GlcNAc. In short, it runs like this:
as §1

Experiment [19] addresses Neu5Ac(a2-6)Gal(b1-4)GlcNAc(b1-6)GalNAc. The essentials: as §1
Experiment [20] deals with Neu5Gc(a2-8)Neu5Ac(a2-3)Gal(b1-4)GlcNAc. In short, it runs like this:
as §1

The full list was thinned out, with the strongest signals kept by preference.

B1: PLU (Photorhabdus luminiscence) (protein)
chain: HHHHHHENLYFQSSIVFASIDPRSNPLQTSSQNYVDIPGLKLDVSKYSNSPCLTALITLNIPTPYASGNNFPGGNFAIVTDQGEQLAYGGFTYSSKIPENSGRMPFTLVARYSLASNVSTIKAQWSNIRGSTVHIDSYASISAVIQCNQLV
B1: the “glycan array binding signal (z-score)” value was -0.211 in [1]; -0.329 in experiment [2]; -0.243 in experiment [3]; -0.24 with GalNAc(b1-3)Gal; -0.216 in the experiment with GalNAc(b1-6)GalNAc; -0.299 in the experiment with Glc(a1-6)Glc(a1-6)Glc. Also, the “glycan array binding signal (z-score)” value in experiment [4] is -0.301; in [5], -0.212; in experiment [6], -0.134; in [7] it was -0.336; in the experiment with Kdn(a2-3)Gal(b1-4)GlcNAc it was -0.224; in [8] it was -0.093. Moreover, the “glycan array binding signal (z-score)” value in [9] is -0.254; in [10], -0.277; in [11] it was -0.203; in experiment [12] it was -0.251; in experiment [13] it was -0.256; in [14], -0.144. Besides, the “glycan array binding signal (z-score)” value in experiment [15] is -0.34; in experiment [16], -0.324; in [17], -0.281; in [18] it was -0.267; in [19], -0.292; in experiment [20] it was -0.285.
